# Experimental data published in PubChem BioAssay.
# Activity calls are given as the source filed them.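 How the source made its calls, unless noted: active means NADPH fluorescence slope more negative than the mean of all samples by about 3 SD, 99.7% confidence; inactive means the rest.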
# Tests used:
# [1] = inhibitors of TNFa-induced NFkB p65 translocation, primary screen, imaging, HUVEC, MLSMR starter and 10KST1 sets (AID 438;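 active means inhibition above 20% together with a positive visual image hit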;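 further: compound added about 3h40 before a 20 min TNFalpha stimulation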;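 on inhibition: signal is the nuclear over cytoplasmic p65 intensity ratio per well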); conditions: HUVEC TNFa-induced p65 nuclear translocation; cell count: measured here: nuclei count (cytotoxicity indicator), at 2.08 µM; inhibition: at 2 µM, stronger effect = higher value, 0% TNFa-plus-vehicle, 100% no-TNFa wells
# [2] = inhibitors of mutant huntingtin aggregation, primary screen, imaging, exon1htt(103Q)mCFP cells, high-content imaging (AID 483;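 active means visual image review flags a hit and inhibition of aggregation exceeds 20%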;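 further: compound exposure lasted 3 days before fixation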;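 on nuclei count: percent of the per-plate median nuclei count of sample wells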); conditions: exon1htt(103Q)mCFP cell line, aggregate imaging, at 2 µM; inhibition of aggregation: stronger effect = higher value; nuclei count: measured here: cell count, toxicity
# [3] = inhibitors of E-selectin induction by TNFa, primary screen, imaging, HUVEC, immunofluorescence, MLSMR starter and 10KST1 sets (AID 487;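 active means visually confirmed hit in the image check and inhibition above 20%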;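 on inhibition: signal is fraction of cell area covered by stained E-selectin grains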;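 on nuclei count: 100% = median nuclei count of all wells on the same plate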); conditions: HUVEC TNFalpha-induced E-selectin immunofluorescence imaging, at 2 µM; inhibition: stronger effect = higher value; nuclei count: measured here: cell number, toxicity
# [4] = biological target: Voltage-gated potassium channel subunit beta-2 (Rattus norvegicus) (UniProt P62483); test: KvBeta enzyme negative modulators, primary screen, biochemical, NADPH fluorescence (AID 622;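 active means fluorescence slope higher than the sample average by over 3 SD, cut at about -0.22 in these data, passing the limit was not always enough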;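 further: slope of raw intensity against log time taken from 70 to 1610 s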); conditions: recombinant KvBeta, 4-cyanobenzaldehyde reduction, at 10 µM, stronger effect = higher value
# [5] = biological target: Voltage-gated potassium channel subunit beta-2 (Rattus norvegicus) (UniProt P62483); test: KvBeta positive modulators, primary screen, biochemical, NADPH fluorescence (AID 623); conditions: Recombinant KvBeta, NADPH fluorescence decrease slope, 10 min; at 10 µM; stronger effect = lower value;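 further: fluorescence intensity change per second fitted from 20 to 320 s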
# [6] = biological target: Alpha-2C adrenergic receptor (Homo sapiens) (UniProt P18825); test: modulators of alpha2C/GIRK thallium flux, primary screen, cell-based, HEK293 alpha2C/GIRK1/2 (AID 624;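 active means fluorescence slope after compound addition differing from the mean of all screened samples at 99.7% confidence, in either direction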;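 further: slope of fluorescence ratio to pre-addition baseline per second over 15 to 24 s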); conditions: thallium flux BTC fluorescence, at 10 µM, actives lie on both sides
# [7] = inhibitors of Sendai virus-induced IRF3 signaling, primary screen, TLR/RLR signaling modifier project, cell-based, Sendai virus stimulus, luciferase, 10K MLSCN set (AID 602276;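 active means inhibition at or above 50% at 10 µM; inactive means inhibition below 50%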;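 further: firefly luciferase from ISG56 promoter only with Renilla not read in this screen; 0% = Sendai virus plus DMSO and 100% = medium plus DMSO without virus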); conditions: HEK293 RL24 IRF3 luciferase reporter, at 10 µM, stronger effect = higher value
# [8] = inhibitors of poly I:C-induced TLR3 signaling, primary screen, cell-based, poly I:C stimulus, luciferase, 10K MLSCN set (AID 602277;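 active means inhibition of the reporter signal at or above 50%; inactive means inhibition below 50%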); conditions: HEK293-TLR3 RL24 IRF3 luciferase reporter, at 10 µM, stronger effect = higher value
# Sequence of Alpha-2C adrenergic receptor (Homo sapiens) (P18825 whole entry, looked up): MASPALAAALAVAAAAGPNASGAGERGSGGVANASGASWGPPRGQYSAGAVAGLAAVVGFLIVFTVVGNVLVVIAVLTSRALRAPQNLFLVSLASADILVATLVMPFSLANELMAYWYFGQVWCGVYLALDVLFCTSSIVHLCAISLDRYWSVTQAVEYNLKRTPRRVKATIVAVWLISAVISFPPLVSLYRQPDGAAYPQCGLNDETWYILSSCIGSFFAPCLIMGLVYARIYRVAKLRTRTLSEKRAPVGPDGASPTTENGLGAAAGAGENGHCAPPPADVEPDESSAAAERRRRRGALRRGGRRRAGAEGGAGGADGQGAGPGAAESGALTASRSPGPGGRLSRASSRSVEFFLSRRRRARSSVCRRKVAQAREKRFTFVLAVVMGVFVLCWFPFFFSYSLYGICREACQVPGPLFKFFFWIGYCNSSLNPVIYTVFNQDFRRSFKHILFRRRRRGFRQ
# Sequence of Voltage-gated potassium channel subunit beta-2 (Rattus norvegicus) (P62483 whole entry, looked up): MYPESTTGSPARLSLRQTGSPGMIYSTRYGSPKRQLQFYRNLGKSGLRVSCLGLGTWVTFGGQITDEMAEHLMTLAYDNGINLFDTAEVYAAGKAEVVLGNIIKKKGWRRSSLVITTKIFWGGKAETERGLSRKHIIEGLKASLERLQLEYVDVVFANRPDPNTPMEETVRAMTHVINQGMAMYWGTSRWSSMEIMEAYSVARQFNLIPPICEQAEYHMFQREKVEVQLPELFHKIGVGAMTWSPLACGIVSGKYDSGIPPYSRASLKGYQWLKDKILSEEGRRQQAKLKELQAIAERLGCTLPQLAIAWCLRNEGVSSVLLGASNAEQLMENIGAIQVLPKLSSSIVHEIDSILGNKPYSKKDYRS
Structure (SMILES),cell count [1],inhibition [1],inhibition of aggregation [2],nuclei count [2],inhibition [3],nuclei count [3],fluorescence slope [4],NADPH fluorescence slope [5],slope [6],inhibition [7],inhibition [8]
CCOC(=O)c1cnc(SCC)[nH]c1=O,436,-11.8% (inactive),-0.2% (inactive),118%,-34.3% (inactive),117%,-0.351 (inactive),-2.9e-05 (inactive),0.00558 (inactive),6.7% (inactive),27% (inactive)
CSc1nc(C)cc(Oc2ccc(=O)n(C)n2)n1,380,-0.7% (inactive),1.1% (inactive),101%,-30.2% (inactive),109%,-0.478 (inactive),-4.2e-06 (inactive),0.00506 (inactive),1.26% (inactive),22.5% (inactive)
CCOc1cc(S(=O)(=O)N2CCC(Cc3ccccc3)CC2)c(OCC)cc1-n1cnnn1,517,1.9% (inactive),-5.6% (inactive),103%,-119% (inactive),178%,-0.613 (inactive),9.5e-06 (inactive),0.0103 (inactive),-0.144% (inactive),10.4% (inactive)
O=C(CC1CCS(=O)(=O)C1)Nc1ccc[nH]c1=O (stereo not drawn),475,-4.7% (inactive),-4.6% (inactive),63.8%,42.5% (inactive),49%,-0.41 (inactive),-6.4e-05 (inactive),0.0024 (inactive),16.2% (inactive),8.75% (inactive)
Cc1cc(N2CCN(c3ccccn3)CC2)n2nc(C)nc2n1,435,3.5% (inactive),-16.4% (inactive),105%,-4.2% (inactive),111%,-0.376 (inactive),-3.3e-05 (inactive),0.00609 (inactive),12.8% (inactive),-7.58% (inactive)
C=C(C)c1cccc(C(C)(C)NC(=O)NCC2CCCO2)c1 (stereo not drawn),496,2.3% (inactive),-23% (inactive),108%,-31.1% (inactive),113%,-0.362 (inactive),-5.6e-05 (inactive),0.0056 (inactive),7.08% (inactive),9.27% (inactive)
O=C(CCc1nc2ccccc2s1)OCC(=O)N1CCN(C(=O)c2ccco2)CC1,641,-7.6% (inactive),-0.7% (inactive),100%,-126% (inactive),128%,-0.584 (inactive),-2.7e-05 (inactive),0.00548 (inactive),14.9% (inactive),24.8% (inactive)
CC(C)(C)NC(=O)C(c1ccco1)N(C(=O)Cn1nnc(-c2ccc(F)cc2)n1)c1ccccc1F (stereo not drawn),562,1.2% (inactive),14.8% (inactive),96.5%,-96.2% (inactive),127%,-0.56 (inactive),-6.1e-05 (inactive),0.00563 (inactive),10.9% (inactive),39.7% (inactive)
COc1cccc(C2CC(c3ccc(F)cc3)Nc3nc(N)nn32)c1 (stereo not drawn),605,-6.5% (inactive),1.4% (inactive),105%,-6.1% (inactive),117%,-0.501 (inactive),2.1e-05 (inactive),0.00747 (inactive),-17.7% (inactive),16.2% (inactive)
N#Cc1cnc(SCC(=O)c2ccccc2)nc1N,682,-10.7% (inactive),8.2% (inactive),63.1%,-20.8% (inactive),120%,-0.402 (inactive),-2.9e-05 (inactive),0.00488 (inactive),4.13% (inactive),-24.8% (inactive)
COCCNC(=O)Cn1cc2c(n1)CCCCC2,623,5.8% (inactive),-19.8% (inactive),110%,-23.5% (inactive),98.4%,-0.529 (inactive),-8.7e-05 (inactive),0.00598 (inactive),7.33% (inactive),31.3% (inactive)
CCOC(=O)C1CCCN(CCC(C)c2ccccc2)C1 (stereo not drawn),469,-2.7% (inactive),2.6% (inactive),92.9%,25% (inactive),76.3%,-0.612 (inactive),-4.1e-05 (inactive),0.00315 (inactive),14.2% (inactive),29.6% (inactive)
Oc1cc(NCc2cccnc2)ccc1-c1nc2ccccc2o1,378,6.8% (inactive),-7.8% (inactive),119%,-28.5% (inactive),123%,-0.46 (inactive),8.7e-06 (inactive),0.00562 (inactive),-31.3% (inactive),-152% (inactive)
NC(=O)c1cccc(S(=O)(=O)N2CCCCC2)c1,417,3% (inactive),15.9% (inactive),105%,47.1% (inactive),87.4%,-0.473 (inactive),-4.7e-05 (inactive),0.006 (inactive),4.76% (inactive),31.6% (inactive)
CN1C(=O)C(CC(=O)N2CCN(C(c3ccccc3)c3ccccc3)CC2)N(C)C1=O (stereo not drawn),281,-2.3% (inactive),9.8% (inactive),97.2%,20.6% (inactive),118%,-0.288 (inactive),5.9e-06 (inactive),0.00745 (inactive),1.7% (inactive),22.8% (inactive)
CC(=O)c1ccccc1OCCn1nnc(-c2ccc(C)cc2)n1,556,-13.7% (inactive),-20.1% (inactive),106%,-24.2% (inactive),109%,-0.487 (inactive),-5.6e-05 (inactive),0.0055 (inactive),12.9% (inactive),14% (inactive)
Cc1cccc(N2CCN(C(=O)Cn3nc(Cc4ccncc4)c4ccccc4c3=O)CC2)c1C,895,-5.5% (inactive),14.3% (inactive),103%,-72% (inactive),118%,-0.563 (inactive),-4.2e-05 (inactive),0.00577 (inactive),4.52% (inactive),5.5% (inactive)
C/C(N)=C(/C#N)C(=O)COC(=O)c1cc(C)n(-c2ccc(F)cc2)c1C,717,10.2% (inactive),2.4% (inactive),116%,-93.8% (inactive),146%,-0.487 (inactive),1.6e-05 (inactive),0.00428 (inactive),15.2% (inactive),-211% (inactive)
O=C(CSc1ncc(-c2ccc(F)cc2)[nH]1)N1CCCCC1,425,0% (inactive),-11% (inactive),78.3%,-25.6% (inactive),106%,-0.331 (inactive),-5.1e-05 (inactive),0.00631 (inactive),-13% (inactive),-71.4% (inactive)
CC(OC(=O)C1CC=CCC1C(N)=O)C(Cl)=C(Cl)Cl (stereo not drawn),326,1.3% (inactive),-6% (inactive),108%,-94.9% (inactive),132%,-0.506 (inactive),-1.1e-05 (inactive),0.00744 (inactive),-2.75% (inactive),6.78% (inactive)
CC1CCc2nn(CC(=O)NCCCN3CCOCC3)cc2C1 (stereo not drawn),608,10.3% (inactive),-17.8% (inactive),125%,28.4% (inactive),107%,-0.578 (inactive),-1.9e-05 (inactive),0.0058 (inactive),8.95% (inactive),36.3% (inactive)
Cc1ccc(N(C)C(=O)N2CCN(c3ccccn3)CC2)cc1,525,-0.8% (inactive),30.2% (inactive),59.5%,-41% (inactive),97.6%,-0.59 (inactive),-2.8e-05 (inactive),0.00868 (inactive),5.03% (inactive),27.2% (inactive)
CCOc1ccc(NC(=O)CSc2nnc(Cc3cccn3C)n2-c2ccc(OC)cc2)cc1,366,-0.3% (inactive),0.9% (inactive),98%,-103% (inactive),117%,-0.489 (inactive),1.6e-05 (inactive),0.0062 (inactive),-4.09% (inactive),-3.93% (inactive)
CCOC(=O)c1csc(NC(=O)C2CCCCC2)n1,706,-18.4% (inactive),-10% (inactive),90.2%,-4.9% (inactive),94.6%,-0.419 (inactive),-0.000101 (inactive),0.00464 (inactive),-47.3% (inactive),-124% (inactive)
COc1ccc(-n2nnnc2SCC(=O)N2CCOCC2)cc1,788,2.8% (inactive),9.1% (inactive),85.7%,-9.3% (inactive),114%,-0.525 (inactive),-4.9e-05 (inactive),0.00627 (inactive),2.03% (inactive),-10.7% (inactive)
O=C(NCc1ccc(F)cc1)c1cc2ccccn2n1,589,4.4% (inactive),6% (inactive),97%,-1% (inactive),107%,-0.601 (inactive),-3.6e-05 (inactive),0.00683 (inactive),1.23% (inactive),-17.7% (inactive)
CCC(C)NC(=O)c1ccccc1NC(=O)C(C)N(c1ccccc1)S(C)(=O)=O (stereo not drawn),643,3.1% (inactive),5% (inactive),108%,-7% (inactive),99.9%,-0.479 (inactive),8.2e-06 (inactive),0.00595 (inactive),5.01% (inactive),28.8% (inactive)
S=c1[nH]nc(Cc2ccccc2)n1Cc1ccco1,769,-8% (inactive),3% (inactive),101%,-2.6% (inactive),102%,-0.499 (inactive),-7e-05 (inactive),0.00544 (inactive),5.02% (inactive),9.76% (inactive)
